GLD-1 RNA inh = GLD-1/TGE RNA complex disruptors, primary screen, biochemical, fluorescence polarization; 320,000 tested, 0.44% active; inhibition, % at 5.96 µM; AID 2280, 2010; purified GLD-1 + fluorescein TGE RNA;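 active means percent inhibition above a per-plate cutoff, the plate mean of test compounds plus 3 SD, cut at about 30% in these data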;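 further: 0% = DMSO wells with GLD-1 and probe and 100% = wells lacking GLD-1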
Bcl-xL primary = inhibitors of human Bcl-xL, primary screen, biochemical, fluorescence polarization, HTS; Bcl-2-like protein 1 (Homo sapiens), Q07817; GST-Bcl-xL / FITC-Bim BH3 peptide fluorescence polarization; inhibition, % at 10.9 µM; 320,000 tested, 0.7% active;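 active means inhibition above the mean of all tested compounds plus 3 SD, cutoff set per campaign, cut at about 30% in these data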;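 further: 0% = DMSO wells and 100% = unlabeled Bim-BH3 peptide competitor; inhibitors lower millipolarization by displacing the labeled peptide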
Target sequence (Q07817 whole entry, looked up): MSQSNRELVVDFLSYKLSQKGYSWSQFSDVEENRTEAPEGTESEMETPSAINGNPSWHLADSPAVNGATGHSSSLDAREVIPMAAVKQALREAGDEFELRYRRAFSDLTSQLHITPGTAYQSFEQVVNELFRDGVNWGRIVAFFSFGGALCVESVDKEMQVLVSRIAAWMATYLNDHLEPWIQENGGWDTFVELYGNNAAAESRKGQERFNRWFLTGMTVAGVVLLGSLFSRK
MCL1-BIM inh = inhibitors of MCL1 binding to BIM-BH3, primary screen, biochemical, fluorescence polarization; Induced myeloid leukemia cell differentiation protein Mcl-1 (Homo sapiens), Q07820; GST-MCL1 / FITC-Bim-BH3 fluorescence polarization; inhibition, % at 10.9 µM; 320,000 tested, 0.68% active; AID 2057, 2009;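 active means inhibition above the mean inhibition of all tested compounds plus 3 SD, set per campaign, cut at about 40% in these data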;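 further: 0% = DMSO wells and 100% = unlabeled Bim-BH3 peptide control; higher means more loss of mP so more displacement of Bim peptide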
Target sequence (Q07820 whole entry, looked up): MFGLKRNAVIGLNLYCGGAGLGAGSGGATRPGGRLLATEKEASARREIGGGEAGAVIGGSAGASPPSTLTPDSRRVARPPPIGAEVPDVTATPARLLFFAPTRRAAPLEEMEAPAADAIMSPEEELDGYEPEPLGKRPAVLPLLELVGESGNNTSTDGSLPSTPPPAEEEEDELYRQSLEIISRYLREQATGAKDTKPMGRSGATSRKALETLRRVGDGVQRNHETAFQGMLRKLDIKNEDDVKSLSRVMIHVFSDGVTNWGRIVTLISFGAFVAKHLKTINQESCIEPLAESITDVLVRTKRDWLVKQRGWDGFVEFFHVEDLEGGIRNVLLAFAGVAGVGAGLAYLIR
Mcl1-Bid inh = Mcl-1/Bid binding inhibitors, primary screen, biochemical, TR-FRET, 1536-well; Induced myeloid leukemia cell differentiation protein Mcl-1 (Homo sapiens), Q07820; TR-FRET Mcl-1/Bid-Dy647 peptide binding; inhibition, % at 21.7 µM; 220,000 tested, 0.97% active; AID 1021, 2008;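 active means compounds that cut the binding signal by more than half at the single screening dose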;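 further: His-tagged Mcl-1 with europium anti-His antibody binding Bid BH3 peptide; 0% = Mcl-1 plus peptide wells and 100% = peptide-only wells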
Mcl1 Noxa PPI = Mcl-1/Noxa binding inhibitors, primary screen, biochemical, TR-FRET, 1536-well; Induced myeloid leukemia cell differentiation protein Mcl-1 (Homo sapiens), Q07820; TR-FRET Mcl-1/Noxa peptide binding, 2 h; inhibition, % at 21.7 µM; 220,000 tested, 1.5% active; AID 1022, 2008;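 active means compounds that cut the protein-peptide binding signal by more than 50% relative to plate controls in a single-dose test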;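 further: His-tagged Mcl-1 with rhodamine Noxa BH3 peptide and terbium anti-His antibody; 0% = Mcl-1 plus Noxa peptide wells and 100% = peptide-only wells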
Bim-Mcl-1 = inhibitors of Bim peptide binding to Mcl-1, primary screen, biochemical, bead-based flow cytometry, multiplex; Bim peptide-Mcl-1 binding; inhibition, % at 10 µM; 190,000 tested, 0.1% active; AID 1009, 2008; in the data active means inhibition above about 40%;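 further: 0% = no compound tracer wells and 100% = peptide blocker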
The depositor's hits bear a star. Only some compounds are listed: those with a hit (about 2.3% of all), similar ones and a draw of the others.

`Cc1ccc2c(c1)NC(=O)C(CC(=O)NCCCN1CCc3ccccc3C1)O2` (stereo unspecified) gave GLD-1 RNA inh 2, Bcl-xL primary 5, MCL1-BIM inh 8, Mcl1-Bid inh -6, Mcl1 Noxa PPI 23 and Bim-Mcl-1 -5.
Screening CCn1nc([N+](=O)[O-])c2c(-c3nc4ccccc4o3)c(N)n(CCCOC)c2c1=O returned GLD-1 RNA inh 8, Bcl-xL primary 4, MCL1-BIM inh 34, Mcl1-Bid inh 27, Mcl1 Noxa PPI 52* and Bim-Mcl-1 1.
COC(=O)CS(=O)(=O)c1ccsc1C(=O)Nc1ccc(F)cc1 was read as GLD-1 RNA inh -4, Bcl-xL primary 3, MCL1-BIM inh 4, Mcl1-Bid inh -8, Mcl1 Noxa PPI 4 and Bim-Mcl-1 -1.
COc1ccc2c(=O)c3c(=O)n(Cc4ccco4)c(-c4ccco4)nc3oc2c1 was read as GLD-1 RNA inh 5, Bcl-xL primary 22, MCL1-BIM inh 26, Mcl1-Bid inh -3, Mcl1 Noxa PPI 70* and Bim-Mcl-1 0.
Screening NS(=O)(=O)c1ccc(NC(=S)NC(=O)c2cccs2)cc1 returned GLD-1 RNA inh 5, Bcl-xL primary 5, MCL1-BIM inh 15, Mcl1-Bid inh -42 and Mcl1 Noxa PPI 1.
For CS(=O)(=O)c1cccc(C(=O)OCC(=O)Nc2ccc3c(c2)OCO3)c1 the results were GLD-1 RNA inh -3, Bcl-xL primary -2 and MCL1-BIM inh -9.
For Cc1ccccc1Nc1nnc(SCC(=O)NC(=O)NCc2ccco2)s1 the results were GLD-1 RNA inh 1, Bcl-xL primary 2, MCL1-BIM inh 10, Mcl1-Bid inh -59, Mcl1 Noxa PPI 56* and Bim-Mcl-1 -3.
Screening COC(=O)CSc1nnc(CNc2nc(-c3ccccc3)cs2)n1C returned GLD-1 RNA inh -3, Bcl-xL primary 2, MCL1-BIM inh 0, Mcl1-Bid inh -17, Mcl1 Noxa PPI -12 and Bim-Mcl-1 -1.
CNC(=O)C(=O)Nc1cc2c3c(c1)CCC(=O)N3CCC2 was read as GLD-1 RNA inh 1, Bcl-xL primary 2 and MCL1-BIM inh 5.
Screening Cc1c(C(=O)OCC(C)C)[nH]c2c1C(=O)CC(c1ccco1)C2 (stereo unspecified) returned GLD-1 RNA inh 2, Bcl-xL primary -2, MCL1-BIM inh 1, Mcl1-Bid inh -14, Mcl1 Noxa PPI 2 and Bim-Mcl-1 -1.
For O=c1c(C(c2ccccc2)c2c(O)sc3ccccc3c2=O)c(O)sc2ccccc12 the results were GLD-1 RNA inh 10, Bcl-xL primary 8, MCL1-BIM inh 8, Mcl1-Bid inh 71*, Mcl1 Noxa PPI 53* and Bim-Mcl-1 -5.
Screening Cc1ccc(N2CC(C(=O)N3CCC(C(=O)Nc4cccc(Br)c4)CC3)CC2=O)cc1 (stereo unspecified) returned GLD-1 RNA inh 2, Bcl-xL primary 0 and MCL1-BIM inh -1.
`CCCN1CCC(NC(=S)Nc2ccc(C(=O)OCC)cc2)CC1` gave GLD-1 RNA inh 4, Bcl-xL primary 2, MCL1-BIM inh 5, Mcl1-Bid inh 84*, Mcl1 Noxa PPI 0 and Bim-Mcl-1 -5.
`O=C(CC12CC3CC(CC(C3)C1)C2)N1CCCOC1` gave GLD-1 RNA inh 10, Bcl-xL primary -8, MCL1-BIM inh -3, Mcl1-Bid inh -2, Mcl1 Noxa PPI 8 and Bim-Mcl-1 -2.
For COc1ccccc1OCCCC(=O)Nc1ccc(N2CCOCC2)cc1 the results were GLD-1 RNA inh 6, Bcl-xL primary 4, MCL1-BIM inh 8, Mcl1-Bid inh -45, Mcl1 Noxa PPI 11 and Bim-Mcl-1 1.
O=C(COC(=O)Cc1ccc([N+](=O)[O-])cc1)NCc1ccc2c(c1)OCO2 was read as GLD-1 RNA inh -1.
Cc1ccc2nsnc2c1NC(=O)c1ccc(-c2cc(Cl)ccc2Cl)o1 was read as GLD-1 RNA inh 2, Bcl-xL primary 2, MCL1-BIM inh 2, Mcl1-Bid inh 31, Mcl1 Noxa PPI 51* and Bim-Mcl-1 2.
Screening O=C(Nc1ccc(CCC(=O)N2CCCC2)cc1)c1ncn[nH]1 returned GLD-1 RNA inh 2, Bcl-xL primary 6, MCL1-BIM inh 9, Mcl1-Bid inh 96*, Mcl1 Noxa PPI 22 and Bim-Mcl-1 -4.
`CC(=O)N1CCn2c3c(c(=O)c4cc(C)ccc42)CCC31` (stereo unspecified) gave GLD-1 RNA inh 12, Bcl-xL primary 32*, MCL1-BIM inh 23, Mcl1-Bid inh -28, Mcl1 Noxa PPI 0 and Bim-Mcl-1 0.
Cc1ccc(-n2c(O)c(/C=N/Nc3ccc(S(=O)(=O)N4CCOCC4)cc3[N+](=O)[O-])c3ccccc3c2=O)c(C)c1 was read as GLD-1 RNA inh -1, Bcl-xL primary 8, MCL1-BIM inh 11, Mcl1-Bid inh -7, Mcl1 Noxa PPI 78* and Bim-Mcl-1 4.
Screening Cc1ccc(C)n1-c1sccc1C(=O)O returned Mcl1-Bid inh 93*, Mcl1 Noxa PPI 95* and Bim-Mcl-1 -4.
Screening O=C(Nc1ccc(N2CCN(C(=O)c3ccccc3F)CC2)cc1)c1ncn[nH]1 returned GLD-1 RNA inh 8, Bcl-xL primary 2, MCL1-BIM inh -1, Mcl1-Bid inh -39, Mcl1 Noxa PPI 20 and Bim-Mcl-1 -3.
O=C(O)C(Cc1ccccc1)N1C(=O)/C(=C/C=C/c2ccco2)SC1=S (stereo unspecified) was read as Mcl1-Bid inh 98* and Mcl1 Noxa PPI 102*.
CN(C)c1cc(NC(=O)CN2CCCC2)c2ccccc2n1 was read as GLD-1 RNA inh -2, Bcl-xL primary 1, MCL1-BIM inh 4, Mcl1-Bid inh 37 and Mcl1 Noxa PPI 54*.
O=C1c2cccc3c(N4CCCCC4)ccc(c23)C(=O)N1c1cccc(O)c1 was read as GLD-1 RNA inh 8, Bcl-xL primary 34*, MCL1-BIM inh 0, Mcl1-Bid inh -29, Mcl1 Noxa PPI -21 and Bim-Mcl-1 3.
For Cc1ccc(Oc2ccc(OCC(=O)Nc3ccncc3)cc2)cc1 the results were GLD-1 RNA inh 5.
`CCOc1ccc(CC(=O)NCc2ccc3c(c2)cc(C)n3C)cc1` gave GLD-1 RNA inh 11, Bcl-xL primary 1, MCL1-BIM inh 5, Mcl1-Bid inh -46, Mcl1 Noxa PPI 7 and Bim-Mcl-1 0.
For Cc1nnc(SCc2cc(=O)oc3ccc4ccccc4c23)n1Cc1ccccc1 the results were GLD-1 RNA inh 9, Bcl-xL primary 15, MCL1-BIM inh 9, Mcl1-Bid inh 71*, Mcl1 Noxa PPI 17 and Bim-Mcl-1 -2.
CC(=O)NC1C(=O)N=C(SCc2ccccc2)NC1=O (stereo unspecified) was read as GLD-1 RNA inh 9, Bcl-xL primary 6, MCL1-BIM inh 3, Mcl1-Bid inh -24, Mcl1 Noxa PPI 26 and Bim-Mcl-1 8.
